Results taken from PubChem BioAssay AID720565 (National Center for Advancing Translational Sciences (NCATS), 2013).
Inconclusive results are not listed. Active and inactive are the calls of the source. Calls follow the shape of the dose curve; as a rule, active = well fitted activation curve with a large enough effect; inconclusive = small, poorly fitted or top-dose-only effect; inactive = no such curve, though single readings can be large or run the other way.

Test: qHTS for small molecules that induce genotoxicity in ELG1 expressing cells: Confirmatory Assay for Cherry-picked Compounds; also: nearly all actives have a fitted effect of over 35% in size
Conditions: ELG1-luciferase reporter cells, luminescence, 16 h; series mostly up to 46.1 µM
Procedure, shortened: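 Cells carrying the ELG1-luciferase reporter were exposed to compound for 16 hr at 37 C, 5% CO2, at 2,000 cells per well. Rise in luciferase activity, read with ONE-Glo after 30 min at room temperature, indicates genotoxic stress.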
Potency is read from the fitted curve at half-maximal effect.

Structure (SMILES) | Potency
N#Cc1cc2cc3c(cc2nc1SCC(=O)N1CCOCC1)OCCO3 | 0.889 µM (active)
COc1ccc(-c2cnc(-c3cccnc3)o2)cc1 | 15.8 µM (active)
CN(C)c1ccc(/C=C/c2ccnc3ccc(F)cc23)cc1 | 0.354 µM (active)
O=C(Cc1ccc(OCCCc2ccccc2)cc1)NO | 15.8 µM (active)
Cc1noc(C)c1-c1ccc2ncnc(NCc3ccc(F)c(F)c3)c2c1 | 15.8 µM (active)
O=C(CSCC(=O)N1CCN(c2ccccc2)CC1)Nc1nc(-c2ccc(Cl)s2)cs1 | inactive
O=c1c(-c2ccc(F)cc2)coc2c3c(ccc12)OCCO3 | 4.45 µM (active)
COc1cccc(CNC(=O)C2CCCN(c3nn4c(=O)cc(C)nc4s3)C2)c1 (configuration not stated) | inactive
CCCCCn1ncc2c3sc(C)cc3n(C)c2c1=O | 12.5 µM (active)
C=CCn1c(C)cc(C(=O)COC(=O)c2n[nH]c(=O)c3ccccc23)c1C | 2.81 µM (active)
COc1cc(/C=C(\C#N)C(=O)Nc2cccc(C(=O)O)c2)ccc1OCc1ccc(F)cc1 | 28.1 µM (active)
CCn1c(=O)n(CC)c2cc(S(=O)(=O)N3CCC(c4ccccc4)CC3)ccc21 | inactive
O=C(CSc1nnc(-c2ccc(F)cc2)o1)Nc1ccc(S(=O)(=O)N2CCCCCC2)cc1 | inactive
Nc1ccc2cccnc2c1 | 1.77 µM (active)
Cc1ccc(C(=O)Cn2c3c(sc2=N)CCCC3)cc1 | 0.141 µM (active)
Oc1ccccc1-c1cc(-c2ccccc2)n[nH]1 | 2.23 µM (active)
O=S(=O)(c1c(F)cccc1F)N1CCN(S(=O)(=O)c2c(F)cccc2F)CC1 | 15.8 µM (active)
